In PubChem BioAssay (EPA / NIEHS):
Where “and” joins values, the source holds several entries; their conditions need not be identical. Equal entries are not always repeated. Where a structure was tested more than once in an assay, its records may differ in their call. Calls of active or inactive are those of the source. How the source made its calls: active means hit-call score of the fitted dose curve at least 0.9, where 1 is the maximum; inactive means score below 0.9.

How the values were obtained:
[1] = APR_HepG2_P-H2AX_72hr: Apredica 72-hour HepG2 Assay for H2AX Phosphorylation (AID 2282916); conditions: imaging, actives raise or lower the signal;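 further: phospho-histone H2A.x immunostain intensity per cell marking DNA damage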
How it was run: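 Readout: phospho-H2A.x immunofluorescence (FITC secondary) plus Hoechst nuclear stain, high-content imaging at 20x, six fields/well. HepG2, 72 hr compound exposure, 0.39–200 uM, final DMSO 0.5% v/v. Gain or loss fitted relative to DMSO baseline.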

[2] = APR_HepG2_MitoMembPot_72hr: Apredica 72-hour HepG2 Assay for Mitochondrial Membrane Potential (AID 2282917); conditions: imaging, actives raise or lower the signal
How it was run: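 HepG2 cells dosed 72 hr with compound at 0.39–200 uM in duplicate, 0.5% v/v DMSO final. Mitochondria stained with 250 nM MitoTracker Red CMXRos for 30 min before formaldehyde fixation, imaged by high-content fluorescence; bidirectional fit versus DMSO.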

[3] = APR_HepG2_MitoticArrest_72hr: Apredica 72-hour HepG2 Assay for Mitotic Arrest (AID 2282918); conditions: high-content imaging, actives raise or lower the signal
How it was run: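 High-content imaging of fixed human HepG2 cells after 72 h compound exposure (0.39–200 uM, duplicates, 0.5% DMSO); mitotic arrest scored from phospho-histone H3 and nuclear Hoechst staining relative to DMSO.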

[4] = APR_HepG2_MicrotubuleCSK_72hr: Apredica 72-hour HepG2 Assay for Microtubule CSK Stabilty (AID 2282919); conditions: HepG2 microtubule cytoskeleton, high-content imaging, actives raise or lower the signal
How it was run: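 HepG2, 72 hr cmpd exposure, 0.39–200 uM (10 pts, duplicate), 0.5% DMSO. 3.7% formaldehyde fix, 0.5% Triton perm, anti-alpha-tubulin/Cy5 plus Hoechst. HCS fluorescence intensity; bidirectional fit vs DMSO baseline; taxol as positive control.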

[5] = APR_HepG2_StressKinase_72hr: Apredica 72-hour HepG2 Assay for Stress Kinase (AID 2282921); conditions: HepG2 stress kinase (phospho-c-Jun) imaging, actives raise or lower the signal
How it was run: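 Phospho-c-Jun immunofluorescence measured by high-content imaging at 20x, six fields per well; bidirectional curve fitting against DMSO as baseline. Dosing: 0.39–200 uM, 72 h, 0.5% DMSO final.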

[6] = APR_HepG2_StressKinase_24hr: Apredica 24-hour HepG2 Assay for Stress Kinase (AID 2282922); conditions: HepG2 stress kinase (phospho-c-Jun) imaging, actives raise or lower the signal
How it was run: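 Read-out: phospho-c-Jun immunofluorescence (Cy3 secondary) quantified by high-content imaging at 20x, nuclei defined by Hoechst 33342. Human HepG2 liver cells dosed 24 hr, 0.39–200 uM, DMSO 0.5% v/v; gain or loss of signal fitted relative to DMSO.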

[7] = APR_HepG2_p53Act_72hr: Apredica 72-hour HepG2 Assay for p53 Activation (AID 2282923); conditions: high-content imaging, actives raise or lower the signal;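 further: average cellular p53 protein immunofluorescence intensity in HepG2 cells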
How it was run: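 Readout: p53 immunofluorescence quantified by automated high-content imaging at 20x, six fields per well, nuclei located via Hoechst. Dosing ran 72 hr over ten concentrations from 0.39 to 200 uM; bidirectional curve fitting against DMSO baseline.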

[8] = APR_HepG2_MitoMass_72hr: Apredica 72-hour HepG2 Assay for Mitochondrial Mass (AID 2282924); conditions: high-content imaging, actives raise or lower the signal;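 further: MitoTracker Red CMXRos stain intensity per cell imaged as mitochondrial mass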
How it was run: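 Read-out: MitoTracker Red fluorescence intensity from automated imaging (20x, six fields per well) in human HepG2 liver cells. Dosing ran 72 hr, 0.39–200 uM, 0.5% DMSO; bidirectional curve fitting versus DMSO baseline.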

[9] = APR_HepG2_NuclearSize_72hr: Apredica 72-hour HepG2 Assay for Nuclear Size (AID 2282925); conditions: high-content imaging, actives raise or lower the signal
How it was run: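 Read-out: nuclear diameter from Hoechst 33342 images (ArrayScan, 20x, six fields/well), via cell-cycle image analysis. HepG2 were dosed 0.39–200 uM for 72 hr in 0.5% DMSO. Bidirectional fit relative to DMSO.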

[10] = molecular target: CCAAT/enhancer-binding protein beta (Homo sapiens) (UniProt P17676); assay: ATG_C_EBP_CIS: Attagene CIS-FACTORIAL HepG2 Assay for human CCAAT/Enhancer Binding Protein (C/EBP) beta (AID 2282927); conditions: HepG2 Attagene cis-factorial transcription factor reporter; actives raise or lower the signal
How it was run: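 HepG2, transient MRTU transfection, 24 h treatment. RT-PCR plus CE fluorescence; DMSO negative control, bidirectional fit.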

[11] = ATG_CMV_CIS: Attagene CIS-FACTORIAL HepG2 Assay for human CMV (Internal Marker) (AID 2282928); conditions: HepG2 CMV promoter reporter, transcription factor profiling; actives raise or lower the signal;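 further: endpoint acts as a background internal control marker rather than a target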
How it was run: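 Readout: fluorescent reporter cDNA fragments separated by capillary electrophoresis after RT-PCR and HpaI cut. Cells: HepG2 carrying transfected cis-promoter reporter constructs, dosed 24 h. Endpoint serves as background internal-marker control, fit bidirectionally versus DMSO.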

[12] = ATG_DR4_LXR_CIS: Attagene CIS-FACTORIAL HepG2 Assay for human Liver X Receptor (LXR), DR4 submotif (AID 2282929); conditions: HepG2 Attagene DR4 cis-reporter, mRNA transcription; actives raise or lower the signal
How it was run: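 HepG2 cells transiently transfected with cis-promoter-driven multiplexed reporter units (DR4 element) were dosed for 24 h. Reporter mRNA was quantified by RT-PCR, fluorescent primer extension, HpaI digestion and capillary electrophoresis; bidirectional fitting versus DMSO baseline.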

[13] = molecular target: Aryl hydrocarbon receptor (Homo sapiens) (UniProt P35869); assay: ATG_Ahr_CIS: Attagene CIS-FACTORIAL HepG2 Assay for human Aryl Hydrocarbon Receptor (Ahr) (AID 2282930); conditions: HepG2 AhR cis-factorial reporter transcription; actives raise or lower the signal
How it was run: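 Endogenous factor activity is tracked through cis-promoter reporter units transfected into HepG2 cells. Transcript levels at 24 h are read by fluorescent RT-PCR and capillary electrophoresis, with activity in either direction scored relative to DMSO.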

[14] = ATG_AP_1_CIS: Attagene CIS-FACTORIAL HepG2 Assay for human Activator Protein 1 (AP-1) (AID 2282931); conditions: HepG2 Attagene cis-factorial AP-1 reporter mRNA; actives raise or lower the signal
How it was run: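 HepG2 cells transiently transfected with cis-element-driven multiplex reporter units; 24 h compound exposure. Reporter mRNA quantified by RT-PCR, FAM-labelled fragments resolved by capillary electrophoresis; bidirectional fit versus DMSO baseline.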

[15] = ATG_AP_2_CIS: Attagene CIS-FACTORIAL HepG2 Assay for human Activator Protein 2 (AP-2) (AID 2282932); conditions: HepG2 AP-2 cis-reporter, Attagene transcription factor profiling; actives raise or lower the signal
How it was run: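 Read-out: fluorescent reporter mRNA via RT-PCR and capillary electrophoresis, 24 h post-dose in transiently transfected HepG2. Endogenous factors drive cis-promoter reporters; gain or loss of signal fitted bidirectionally against DMSO.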

[16] = ATG_BRE_CIS: Attagene CIS-FACTORIAL HepG2 Assay for human Bone Morphogenetic Protein (BMP) Response Element (BRE) (AID 2282933); conditions: HepG2 BMP response element reporter, Attagene transcription factor profiling; actives raise or lower the signal
How it was run: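 HepG2 cells transiently transfected with multiplexed cis-element reporter units were dosed with chemical for 24 h. Reporter mRNA was measured by RT-PCR with fluorescent labelling, HpaI digestion and capillary electrophoresis; bidirectional fitting relative to DMSO.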

[17] = molecular target: Retinoic acid receptor alpha (Homo sapiens) (UniProt P10276); assay: ATG_DR5_RAR_CIS: Attagene CIS-FACTORIAL HepG2 Assay for human Retinoic Acid Receptor Alpha (RARE), DR5 submotif (AID 2282934); conditions: HepG2 Attagene cis-factorial RARE DR5 reporter, mRNA; actives raise or lower the signal
How it was run: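 After 24 h of chemical exposure, transiently transfected HepG2 cells were lysed for total RNA; the DR5-regulated reporter transcript was quantified via RT-PCR and capillary electrophoresis, with activity fitted bidirectionally against DMSO.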

[18] = molecular target: Transcription factor E2F1 (Homo sapiens) (UniProt Q01094); assay: ATG_E2F_CIS: Attagene CIS-FACTORIAL HepG2 Assay for human E2F Transcription Factor 1 (AID 2282935); conditions: HepG2 Attagene cis-reporter, E2F reporter RNA transcripts; actives raise or lower the signal
How it was run: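 Transient MRTU transfection of HepG2; 24 h compound exposure; RNA → oligo(dT) RT → PCR → FAM label → HpaI cut → CE fluorescence. Gain/loss of signal fit against DMSO.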

[19] = APR_HepG2_P-H2AX_24hr: Apredica 24-hour HepG2 Assay for H2AX Phosphorylation (AID 2282920); conditions: high-content imaging, actives raise or lower the signal
How it was run: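 High-content imaging of phospho-histone H2A.x immunofluorescence, nuclei counterstained with Hoechst 33342, in fixed HepG2 cells. Compounds ran 0.39–200 uM in duplicate for 24 h, final DMSO 0.5%. Signal change fitted both directions against DMSO.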

Measured: AC50

Aryl hydrocarbon receptor (Homo sapiens), sequence (P35869 whole entry, looked up): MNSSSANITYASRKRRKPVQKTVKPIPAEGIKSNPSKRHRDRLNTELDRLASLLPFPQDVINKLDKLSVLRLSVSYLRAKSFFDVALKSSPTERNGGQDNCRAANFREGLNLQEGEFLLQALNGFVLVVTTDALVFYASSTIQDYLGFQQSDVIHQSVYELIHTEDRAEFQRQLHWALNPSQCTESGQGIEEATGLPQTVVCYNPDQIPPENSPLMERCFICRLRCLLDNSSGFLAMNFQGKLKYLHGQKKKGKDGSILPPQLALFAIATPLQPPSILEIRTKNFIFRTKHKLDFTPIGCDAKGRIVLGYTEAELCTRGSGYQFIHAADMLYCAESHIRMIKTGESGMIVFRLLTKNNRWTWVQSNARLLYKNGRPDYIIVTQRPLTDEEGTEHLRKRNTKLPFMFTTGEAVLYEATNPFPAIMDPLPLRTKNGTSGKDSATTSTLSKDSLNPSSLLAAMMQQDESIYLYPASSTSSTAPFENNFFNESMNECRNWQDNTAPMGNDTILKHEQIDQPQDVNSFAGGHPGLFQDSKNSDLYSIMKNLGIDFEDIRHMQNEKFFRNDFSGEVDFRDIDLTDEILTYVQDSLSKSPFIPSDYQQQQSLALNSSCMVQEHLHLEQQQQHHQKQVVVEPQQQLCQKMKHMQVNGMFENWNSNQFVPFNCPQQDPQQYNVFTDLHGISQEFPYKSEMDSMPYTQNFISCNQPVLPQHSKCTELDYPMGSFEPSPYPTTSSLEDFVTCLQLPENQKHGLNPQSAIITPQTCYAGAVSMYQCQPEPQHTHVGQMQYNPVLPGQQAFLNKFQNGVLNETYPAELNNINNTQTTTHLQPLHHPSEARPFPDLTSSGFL
CCAAT/enhancer-binding protein beta (Homo sapiens), sequence (P17676 whole entry, looked up): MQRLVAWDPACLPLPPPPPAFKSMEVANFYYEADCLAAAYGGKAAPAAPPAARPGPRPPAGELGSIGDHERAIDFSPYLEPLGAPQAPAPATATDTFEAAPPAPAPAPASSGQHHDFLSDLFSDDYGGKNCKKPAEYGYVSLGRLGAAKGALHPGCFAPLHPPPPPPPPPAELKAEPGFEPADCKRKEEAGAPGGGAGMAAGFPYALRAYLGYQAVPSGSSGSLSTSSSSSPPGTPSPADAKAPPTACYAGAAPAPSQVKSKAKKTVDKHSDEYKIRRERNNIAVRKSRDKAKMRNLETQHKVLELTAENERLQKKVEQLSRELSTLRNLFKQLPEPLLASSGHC
Retinoic acid receptor alpha (Homo sapiens), sequence (P10276 whole entry, looked up): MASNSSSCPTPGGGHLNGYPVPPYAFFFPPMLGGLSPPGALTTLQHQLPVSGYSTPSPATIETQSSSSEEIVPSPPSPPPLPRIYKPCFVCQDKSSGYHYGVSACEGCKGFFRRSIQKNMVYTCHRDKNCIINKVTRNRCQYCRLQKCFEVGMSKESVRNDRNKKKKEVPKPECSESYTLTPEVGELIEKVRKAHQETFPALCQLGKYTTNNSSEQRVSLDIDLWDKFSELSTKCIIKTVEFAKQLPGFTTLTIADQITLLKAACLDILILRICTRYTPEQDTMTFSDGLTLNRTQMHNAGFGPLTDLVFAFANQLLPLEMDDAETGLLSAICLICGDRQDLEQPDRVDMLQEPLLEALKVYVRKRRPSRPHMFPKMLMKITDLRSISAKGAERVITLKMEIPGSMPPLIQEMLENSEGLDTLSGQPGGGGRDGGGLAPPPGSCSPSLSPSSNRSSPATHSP
Transcription factor E2F1 (Homo sapiens), sequence (Q01094 whole entry, looked up): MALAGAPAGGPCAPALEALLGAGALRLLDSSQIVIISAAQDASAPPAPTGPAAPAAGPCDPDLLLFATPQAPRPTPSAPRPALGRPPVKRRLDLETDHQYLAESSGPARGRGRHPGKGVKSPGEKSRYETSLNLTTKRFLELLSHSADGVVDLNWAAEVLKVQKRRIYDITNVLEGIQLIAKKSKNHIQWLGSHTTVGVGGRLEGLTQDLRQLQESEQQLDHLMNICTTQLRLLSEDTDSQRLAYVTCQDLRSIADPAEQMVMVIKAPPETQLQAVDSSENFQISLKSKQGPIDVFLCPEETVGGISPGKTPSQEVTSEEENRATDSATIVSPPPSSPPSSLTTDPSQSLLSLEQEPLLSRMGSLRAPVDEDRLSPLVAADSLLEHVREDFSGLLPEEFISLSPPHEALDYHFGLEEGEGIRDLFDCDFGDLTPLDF

O=C(O)C(F)(F)C(F)(F)C(F)(F)C(F)(F)C(F)(F)C(F)(F)C(F)(F)C(F)(F)F
inactive: [1] | [2] | [4] | [5] | [6] | [8] | [9] | [10] | [11] | [12] | [13] | [15] | [16] | [17] | [18]
active: [3] 111 µM | [7] 106 µM | [11] 62.9 µM and 267 µM | [12] 81.9 µM and 50 µM | [14] 50.5 µM and 274 µM and 16.7 µM | [16] 248 µM | [18] 55.4 µM

Nc1ccc(-c2ccc(N)cc2)cc1
inactive: [2] | [3] | [4] | [5] | [6] | [8] | [9] | [10] | [11] | [12] | [13] | [14] | [15] | [16] | [18]
active: [1] 104 µM | [19] 91.2 µM

c1cc2ccc3cccc4ccc(c1)c2c34
active: [1] 104 µM | [9] 113 µM | [13] 68.7 µM
inactive: [2] | [3] | [4] | [19] | [5] | [6] | [8] | [10] | [11] | [12] | [14] | [15] | [16] | [18]

CCOCCOC(C)=O
inactive: [1] | [2] | [3] | [4] | [19] | [5] | [6] | [7] | [8] | [9] | [10] | [11] | [12] | [13] | [14] | [15] | [16] | [17] | [18]

Cc1cc2c3c(c1)C(c1ccccc1)=N[C@@H](NC(=O)c1ccncc1)C(=O)N3CC2
inactive: [1] | [2] | [3] | [4] | [19] | [5] | [6] | [7] | [8] | [9] | [10] | [13] | [14] | [15] | [16] | [18]
active: [11] 100 µM | [12] 161 µM

O=C(O)C(F)(F)C(F)(F)C(F)(F)C(F)(F)C(F)(F)C(F)(F)C(F)(F)C(F)(F)C(F)(F)F
inactive: [2] | [4] | [6] | [10] | [11] | [13] | [14] | [15] | [16] | [18]
active: [1] 108 µM | [3] 98.1 µM | [5] 113 µM | [7] 113 µM | [8] 111 µM | [9] 122 µM | [11] 86.6 µM | [12] 27.3 µM and 23.9 µM and 13.3 µM | [13] 69.7 µM | [14] 59 µM and 12.1 µM | [15] 46.5 µM
